Experimental data from the supplement of paper PMC11732987, “Enantioselective OTUD7B fragment discovery through chemoproteomics screening and high-throughput optimisation” (Communications Chemistry, 2025).

Tests used:
Assay in all cases: log2 ratio of Biotin-Ahx-Ub-VS probe labelling (fragment/DMSO); higher = less target engagement (more negative = stronger competition), active = hit call of the paper (q ≤ 0.05, log2 ratio ≤ -1)
Details in all cases: compound concentration: 200 uM; treatment time: 3 h
ALG13 = target: T1, ALG13 (UniProt Q9NP73)
T1 sequence (whole entry): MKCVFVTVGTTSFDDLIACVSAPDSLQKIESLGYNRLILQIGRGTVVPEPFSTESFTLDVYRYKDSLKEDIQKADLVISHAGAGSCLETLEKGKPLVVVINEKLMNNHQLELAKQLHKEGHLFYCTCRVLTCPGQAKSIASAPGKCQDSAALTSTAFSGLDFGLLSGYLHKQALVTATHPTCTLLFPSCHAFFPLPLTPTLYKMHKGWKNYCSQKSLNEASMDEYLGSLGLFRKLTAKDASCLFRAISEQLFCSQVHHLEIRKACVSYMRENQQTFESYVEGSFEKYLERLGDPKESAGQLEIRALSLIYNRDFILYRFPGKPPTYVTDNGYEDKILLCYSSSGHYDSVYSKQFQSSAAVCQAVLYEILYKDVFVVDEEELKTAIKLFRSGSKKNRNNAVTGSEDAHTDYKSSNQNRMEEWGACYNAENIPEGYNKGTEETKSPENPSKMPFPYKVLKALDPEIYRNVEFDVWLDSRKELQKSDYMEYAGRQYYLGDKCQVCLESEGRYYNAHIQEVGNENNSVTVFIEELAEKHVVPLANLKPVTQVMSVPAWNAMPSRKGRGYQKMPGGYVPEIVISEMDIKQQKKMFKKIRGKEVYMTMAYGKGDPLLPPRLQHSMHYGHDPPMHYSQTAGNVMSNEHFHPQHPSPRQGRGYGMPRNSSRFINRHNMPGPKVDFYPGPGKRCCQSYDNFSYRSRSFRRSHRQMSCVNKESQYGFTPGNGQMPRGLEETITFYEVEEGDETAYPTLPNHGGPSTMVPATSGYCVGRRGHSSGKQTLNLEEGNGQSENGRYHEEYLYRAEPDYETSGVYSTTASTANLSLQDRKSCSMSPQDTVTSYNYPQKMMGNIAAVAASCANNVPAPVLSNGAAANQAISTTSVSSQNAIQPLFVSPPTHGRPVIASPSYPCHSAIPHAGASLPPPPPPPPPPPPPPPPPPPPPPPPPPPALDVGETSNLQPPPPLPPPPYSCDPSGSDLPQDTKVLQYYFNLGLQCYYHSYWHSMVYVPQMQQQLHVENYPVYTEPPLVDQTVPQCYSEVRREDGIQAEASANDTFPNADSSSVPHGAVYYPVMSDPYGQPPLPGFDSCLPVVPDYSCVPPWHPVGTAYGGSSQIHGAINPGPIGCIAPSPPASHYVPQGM
Procedure, shortened: (§1)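 HEK293T lysate (495 µg per sample, in Tris/CHAPS/IGEPAL buffer with protease inhibitors) was treated in triplicate with fragment at 200 µM or with DMSO for 3 h. It was then treated with Biotin-Ahx-Ub-VS (0.5 µM final) for 1 h. Labelled DUBs were NeutrAvidin-enriched, digested with LysC and trypsin, and run by diaPASEF LC-MS/MS. Spectronaut label-free quantities were global-median-normalised. Values are average log2 ratios fragment/DMSO by unpaired t-test, using proteins with ≥2 unique peptides.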

ATXN3 = ATXN3 (UniProt P54252)
Chain of ATXN3 (P54252 whole entry): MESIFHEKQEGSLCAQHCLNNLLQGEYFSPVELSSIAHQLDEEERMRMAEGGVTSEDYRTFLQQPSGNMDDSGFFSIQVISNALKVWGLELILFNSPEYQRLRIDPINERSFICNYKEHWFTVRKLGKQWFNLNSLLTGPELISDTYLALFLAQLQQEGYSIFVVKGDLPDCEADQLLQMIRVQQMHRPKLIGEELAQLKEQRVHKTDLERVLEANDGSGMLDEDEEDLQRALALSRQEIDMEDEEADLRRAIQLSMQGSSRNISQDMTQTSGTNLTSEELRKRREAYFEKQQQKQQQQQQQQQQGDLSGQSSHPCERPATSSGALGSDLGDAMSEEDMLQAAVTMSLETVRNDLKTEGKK
Procedure, shortened: as §1

BAP1 = target: T2, BAP1 (UniProt Q92560)
T2 sequence (whole entry): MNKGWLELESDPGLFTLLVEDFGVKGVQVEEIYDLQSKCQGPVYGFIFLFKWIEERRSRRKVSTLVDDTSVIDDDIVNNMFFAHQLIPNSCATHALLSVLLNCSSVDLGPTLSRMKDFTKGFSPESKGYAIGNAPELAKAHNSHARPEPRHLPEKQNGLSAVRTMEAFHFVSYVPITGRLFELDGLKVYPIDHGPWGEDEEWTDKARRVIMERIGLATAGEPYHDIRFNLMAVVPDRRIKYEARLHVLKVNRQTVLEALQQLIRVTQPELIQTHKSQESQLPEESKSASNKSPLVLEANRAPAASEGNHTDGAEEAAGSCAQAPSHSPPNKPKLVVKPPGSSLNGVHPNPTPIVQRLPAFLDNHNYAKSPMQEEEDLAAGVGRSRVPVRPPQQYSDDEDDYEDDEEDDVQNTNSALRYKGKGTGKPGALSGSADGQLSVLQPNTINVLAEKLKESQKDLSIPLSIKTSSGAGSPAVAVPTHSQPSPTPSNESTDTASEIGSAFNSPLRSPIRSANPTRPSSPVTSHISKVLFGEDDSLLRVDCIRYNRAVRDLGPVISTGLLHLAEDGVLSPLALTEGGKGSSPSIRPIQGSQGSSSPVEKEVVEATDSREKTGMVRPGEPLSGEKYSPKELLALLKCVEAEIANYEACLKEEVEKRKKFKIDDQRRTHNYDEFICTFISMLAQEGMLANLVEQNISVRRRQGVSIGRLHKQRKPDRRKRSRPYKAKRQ
Procedure, shortened: as §1

EIF3F = EIF3F (UniProt O00303)
Chain of EIF3F (O00303 whole entry): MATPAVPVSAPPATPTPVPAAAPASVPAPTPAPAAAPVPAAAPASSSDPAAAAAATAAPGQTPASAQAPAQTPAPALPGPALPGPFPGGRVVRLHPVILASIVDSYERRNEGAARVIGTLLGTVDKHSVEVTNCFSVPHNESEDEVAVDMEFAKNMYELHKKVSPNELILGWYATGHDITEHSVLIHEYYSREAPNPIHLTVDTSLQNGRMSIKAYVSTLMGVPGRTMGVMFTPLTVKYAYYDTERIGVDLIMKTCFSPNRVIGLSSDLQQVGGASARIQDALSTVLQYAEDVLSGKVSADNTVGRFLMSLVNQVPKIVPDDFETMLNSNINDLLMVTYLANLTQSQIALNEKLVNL
Procedure, shortened: as §1

EIF3H = EIF3H (UniProt O15372)
Chain of EIF3H (O15372 whole entry): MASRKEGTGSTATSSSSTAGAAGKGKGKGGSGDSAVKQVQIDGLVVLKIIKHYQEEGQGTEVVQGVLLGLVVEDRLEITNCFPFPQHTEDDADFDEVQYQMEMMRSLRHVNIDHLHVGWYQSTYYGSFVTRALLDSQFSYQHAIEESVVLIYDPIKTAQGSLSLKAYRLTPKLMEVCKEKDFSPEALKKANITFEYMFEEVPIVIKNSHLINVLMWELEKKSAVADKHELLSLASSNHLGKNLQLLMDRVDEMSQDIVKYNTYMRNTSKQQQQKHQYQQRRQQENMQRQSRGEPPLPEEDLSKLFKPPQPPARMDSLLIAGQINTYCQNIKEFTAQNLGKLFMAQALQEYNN
Procedure, shortened: as §1

FAM105A = target: T3, FAM105A (UniProt Q9NUU6)
T3 sequence (whole entry): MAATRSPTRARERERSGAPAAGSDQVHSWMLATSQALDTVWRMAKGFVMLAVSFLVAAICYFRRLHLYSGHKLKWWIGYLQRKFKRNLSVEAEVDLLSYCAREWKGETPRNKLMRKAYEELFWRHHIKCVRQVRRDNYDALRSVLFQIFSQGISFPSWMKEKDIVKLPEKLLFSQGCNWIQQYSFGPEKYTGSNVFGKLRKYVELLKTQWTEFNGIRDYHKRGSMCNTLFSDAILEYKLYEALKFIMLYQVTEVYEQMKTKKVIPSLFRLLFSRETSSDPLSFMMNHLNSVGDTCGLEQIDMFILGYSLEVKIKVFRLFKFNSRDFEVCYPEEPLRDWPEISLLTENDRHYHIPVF
Procedure, shortened: as §1

OTUB1 = OTUB1 (UniProt Q96FW1)
Chain of OTUB1 (Q96FW1 whole entry): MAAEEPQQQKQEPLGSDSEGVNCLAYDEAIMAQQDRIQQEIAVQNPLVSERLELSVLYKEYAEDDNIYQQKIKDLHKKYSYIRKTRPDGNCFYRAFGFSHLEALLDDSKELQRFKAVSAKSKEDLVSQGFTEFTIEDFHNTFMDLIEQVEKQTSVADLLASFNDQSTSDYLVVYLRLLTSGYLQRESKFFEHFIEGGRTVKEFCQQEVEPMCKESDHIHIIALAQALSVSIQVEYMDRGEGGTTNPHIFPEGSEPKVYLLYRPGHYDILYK
Procedure, shortened: as §1

OTUD4 = target: T4, OTUD4 (UniProt Q01804)
T4 sequence (whole entry): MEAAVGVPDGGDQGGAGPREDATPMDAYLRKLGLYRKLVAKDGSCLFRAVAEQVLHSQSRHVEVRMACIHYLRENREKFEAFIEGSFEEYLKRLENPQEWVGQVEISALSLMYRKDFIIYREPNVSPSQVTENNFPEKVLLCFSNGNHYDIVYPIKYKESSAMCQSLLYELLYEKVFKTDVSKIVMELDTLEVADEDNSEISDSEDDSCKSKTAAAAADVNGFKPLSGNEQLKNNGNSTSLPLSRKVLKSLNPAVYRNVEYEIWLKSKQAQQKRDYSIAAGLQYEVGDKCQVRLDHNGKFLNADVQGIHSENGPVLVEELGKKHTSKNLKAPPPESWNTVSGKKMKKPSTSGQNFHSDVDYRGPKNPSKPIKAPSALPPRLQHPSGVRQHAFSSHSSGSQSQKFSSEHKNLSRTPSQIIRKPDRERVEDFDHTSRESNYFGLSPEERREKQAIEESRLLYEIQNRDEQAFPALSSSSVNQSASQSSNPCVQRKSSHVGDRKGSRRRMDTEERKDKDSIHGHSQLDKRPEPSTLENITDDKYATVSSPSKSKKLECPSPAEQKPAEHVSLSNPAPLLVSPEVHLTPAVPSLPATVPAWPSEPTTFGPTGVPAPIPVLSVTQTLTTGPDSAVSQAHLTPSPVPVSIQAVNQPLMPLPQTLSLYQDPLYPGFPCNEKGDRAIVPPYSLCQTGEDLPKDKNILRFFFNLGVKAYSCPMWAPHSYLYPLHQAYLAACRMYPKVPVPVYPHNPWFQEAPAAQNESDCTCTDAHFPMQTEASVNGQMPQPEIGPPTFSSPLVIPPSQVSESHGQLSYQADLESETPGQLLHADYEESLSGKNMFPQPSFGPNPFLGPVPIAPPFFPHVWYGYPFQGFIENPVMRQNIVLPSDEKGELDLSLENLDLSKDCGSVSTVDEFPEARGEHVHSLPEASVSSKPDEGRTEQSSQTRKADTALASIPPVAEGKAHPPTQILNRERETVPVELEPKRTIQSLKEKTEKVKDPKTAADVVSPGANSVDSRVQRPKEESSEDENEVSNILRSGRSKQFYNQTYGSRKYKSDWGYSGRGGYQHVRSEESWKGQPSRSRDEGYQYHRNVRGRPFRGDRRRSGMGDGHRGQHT
Procedure, shortened: as §1

OTUD5 = target: T5, OTUD5 (UniProt Q96G74)
T5 sequence (whole entry): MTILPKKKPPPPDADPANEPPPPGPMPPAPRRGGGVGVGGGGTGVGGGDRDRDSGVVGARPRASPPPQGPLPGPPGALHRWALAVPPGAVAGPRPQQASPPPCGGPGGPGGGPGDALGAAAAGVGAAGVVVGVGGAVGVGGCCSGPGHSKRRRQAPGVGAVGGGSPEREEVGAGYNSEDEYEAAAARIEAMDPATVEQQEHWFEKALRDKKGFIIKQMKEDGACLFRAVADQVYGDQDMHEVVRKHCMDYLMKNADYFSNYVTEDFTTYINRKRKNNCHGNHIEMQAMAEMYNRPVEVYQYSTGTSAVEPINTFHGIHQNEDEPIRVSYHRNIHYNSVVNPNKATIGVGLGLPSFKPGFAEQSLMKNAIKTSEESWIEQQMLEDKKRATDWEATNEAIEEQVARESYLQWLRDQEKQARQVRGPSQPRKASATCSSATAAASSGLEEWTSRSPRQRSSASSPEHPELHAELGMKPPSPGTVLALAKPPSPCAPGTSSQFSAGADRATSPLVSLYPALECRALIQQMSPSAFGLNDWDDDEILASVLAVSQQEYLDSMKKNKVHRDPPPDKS
Procedure, shortened: as §1

Measured: log2 ratio of Biotin-Ahx-Ub-VS probe labelling

O=C(CCl)N1CCOC(c2cccc(F)c2)C1 (centres undefined)
inactive: ALG13 -0.261 | EIF3F -0.0524 | EIF3H 0.265 | FAM105A -0.167 | OTUB1 -0.175 | OTUD4 -0.803 | OTUD5 -0.491
active: ATXN3 -2.59 | BAP1 -1.09
